Compounds without any hit were thinned out: in the full panel of roughly 83,000, 20% have a hit.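 How to read the values: 0–100, growth inhibition (40 = 60% inhibited); 0, no net growth; -100 to 0, cell death (-40 = 40% of starting cells died; -100 = all dead).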 Unmarked numbers belong to inactive results. Calls of active or inactive are those of the source. Rule for the calls: active = growth percent below 10; inactive = the rest.
These molecules were tested on NCI-H522 lung (assay: NCI-60 one-dose screen, 48 h (100 = growth as untreated, 0 = no growth, -100 = all killed)). Conditions: 10 µM unless noted.
For O=c1ccc(N=Nc2ccccc2)ccc1Cl, the growth was -22.6% (active). CCCCCCn1c(-c2ccc(C(=O)O/N=C(\N)c3ccc(OC)cc3)cc2)nc(-c2ccccc2)c1-c1ccccc1 was tested, and the growth was -59% (active). Work on COc1ccc(C(=O)C[C@]2(O)C(=O)Nc3c(Cl)ccc(Cl)c32)cc1 yielded a growth of 13.4%. Work on CCCCOc1nc2c(C)cccc2cc1-c1cc(-c2ccc(Cl)cc2)nc(-c2ccc(Cl)cc2)c1 yielded a growth of 97.4%. Work on CSc1ncccc1C(=O)OCC(=O)Nc1oc(C)c2c(C)n[nH]c(=O)c12 yielded a growth of 84.2%. Work on O=C(Oc1cccc2ccccc12)Oc1cccc2ccccc12 yielded a growth of 93.8%. For COC(=O)[C@H](C)NC(=O)NC(=O)NC(=O)CI, the growth was -75% (active). With C[C@H](C(=O)Nc1ccc(S(N)(=O)=O)cc1)S(=O)(=O)c1ccccc1 the growth was 90.7%. Molecule c1ccc2c(c1)Nc1ccncc1S2 has a growth of 92.5%. In the case of COc1ccc(C2CC(c3ccc(Nc4ccnc5cc(Cl)ccc45)cc3)=NN2C=O)cc1 (configuration not stated), the growth is reported as 67.3%. For O=C(CS(=O)c1oc(-c2cccs2)nc1S(=O)(=O)c1ccc(Br)cc1)c1ccccc1 (configuration not stated), the growth was 81.4%. O=C(N=c1oc2ccccc2cc1-c1cc2ccccc2[nH]1)Nc1ccc(Cl)cc1 was tested, and the growth was 88.4%. CCc1cccc2c3c(sc12)C(c1ccc(F)cc1)C(C#N)=C(N)O3 (configuration not stated) showed a growth of 26.8%. Work on C/C(=C\C(=O)c1ccc(Cl)cc1)c1ccc(Cl)cc1 yielded a growth of 87.8%. With COc1cc(/C=C/c2ccccc2)cc(OC)c1 the growth was 84.1%. With O=C(Nc1ccc(I)cc1F)c1cc(I)ccc1O the growth was -5.05% (active). For CCOc1cccc(NC2=C(Br)C(=O)C(C)=C(C)C2=O)c1, the growth was 80.5%. With Cc1nc(S(=O)(=O)c2ccccc2)c(S(=O)(=O)Cc2ccc([N+](=O)[O-])cc2)o1 the growth was 68.8%. With Nc1nc(Cl)cc(=O)n1Cc1ccccc1 the growth was 86.7%. Oc1ccc(C#CCOc2ccccc2)cc1CNCCN(Cc1ccccn1)Cc1ccccn1 was tested, and the growth was 9.5% (active). c1ccc(Nc2cc(-c3cccnc3)[nH]n2)cc1 showed a growth of 89.5%. Molecule CNCCCNc1nc2ccccc2c2c(=O)c3cc(OC)ccc3sc12 has a growth of 85.7%. Cc1nc2ccccc2n1CC1C(=O)NC(=O)NC1=O showed a growth of 94.4%. For COc1ccc(OC)c(/C=C/C(=O)N/N=C/c2ccc(Cl)cc2)c1, the growth was -36.2% (active). In the case of Cc1ccc(S(=O)(=O)Oc2ccc(NC(=O)c3ccc(Cl)cc3)cc2)cc1, the growth is reported as 83.8%. Work on Nc1nn(C(=O)Nc2ccc(Cc3ccccc3)cc2)c2ccc(Cl)cc12 yielded a growth of 73.1%. CC(=O)CC[C@H]1C(=O)N[C@@H](C(C)C)C(=O)N[C@@H](Cc2cc(O)cc(F)c2)C(=O)N2CCC[C@H](N2)C(=O)O[C@H](/C(C)=C/C=C/C(=O)OC(C)(C)C)C/C=C/C=C/[C@H](O)[C@H](C)[C@H]1O was tested, and the growth was 43.8%. Cn1cc(-c2cc3ncnc(Nc4ccc(CC(=O)Nc5cc(C(C)(C)C)nn5C)cc4)c3s2)cn1 gave a growth of 41.5%. Oc1c(I)cc(I)cc1CNCCCN(Cc1ccccn1)Cc1ccccn1 was tested, and the growth was -56.4% (active). COc1ccc(/C=C2\Oc3cc(OCCN4CCC(Cc5ccccc5)CC4)ccc3C2=O)cc1OC showed a growth of 78.2%. For CC[C@H](C)C(=O)O[C@H]1CCC=C2C=C[C@H](C)[C@H](CC[C@@H]3CC=CC(=O)O3)[C@H]21, the growth was 56.2%. For Cc1cccc2c(=O)c3c(sc12)c(NCc1ccccc1)nc1ccccc13, the growth was 81.6%. With COc1cc(C2CC(c3ccc(N(C)C)cc3)=NN2C(C)=O)cc(OC)c1OC (configuration not stated) the growth was -5.66% (active). CCCCCCNC(=O)Oc1ccc(/C(=C(\C)c2ccc(Cl)cc2)c2ccc(OCCCN(C)C)cc2)cc1 showed a growth of 83.7%. N[C@@H](Cc1ccccc1)[C@@H](O)C(=O)NCc1ccc(F)cc1 gave a growth of 95.9%. Work on COC(=O)/C=C1\S/C(=N\Nc2ccc([N+](=O)[O-])cc2[N+](=O)[O-])N(C2CCCCC2)C1=O yielded a growth of 43.6%. For O=C(O)c1cn(C2CC2)c2cc(N3CCN(C(=O)Nc4nc(-c5ccccc5)cs4)CC3)c(F)cc2c1=O, the growth was -2.04% (active).
